Hits are enriched below; roughly 6.7% of the tested compounds scored in any of these assays.
FBA Mtb inh: inhibits M. tuberculosis FBA enzyme. P9WQA3. purified M. tuberculosis FBA, fluorescence read-out. inhibition, % at 1 µM. actives 2.3% (n = 360,000). AID 588726; in the data active means inhibition above about 27%;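 further: 0% = vehicle and 100% = reference inhibitor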
BoNT-A LC inh2: inhibitors of Botulinum neurotoxin A light chain protease; multiplex microsphere protease substrate cleavage, flow cytometry; inhibition, % at 10 µM; actives 0.17% (n = 360,000); AID 588499; further: plate controls were buffer without enzyme for full effect and enzyme alone for no effect
Anthrax LF inh2: anthrax lethal factor protease inhibition; inhibition, % at 10 µM; actives 0.12% (n = 360,000); P15917; multiplex microsphere protease cleavage assay, LF; AID 588501; further: plate controls were buffer without enzyme for full effect and enzyme alone for no effect
Bead autofluor: counter-screen for toxin protease inhibitors: compound fluorescence | compound autofluorescence counterscreen, microsphere flow cytometry; hits give high values | fluorescence intensity (no concentration beside the values) | actives 3.1% (n = 360,000); in the data active means fluorescence intensity above about 16000
BoNT-F LC inh: blocks Botulinum neurotoxin F light chain protease; Multiplex microsphere protease cleavage assay, flow cytometry; inhibition, % at 10 µM; actives 0.22% (n = 360,000); AID 588497; in the data active means inhibition above about 35%, passing the limit was not always enough; further: plate controls were buffer without enzyme for full effect and enzyme alone for no effect
GDH-TPI counter-1: inhibits GDH-TPI coupling enzymes, artifact for Mtb FBA screen | GDH-TPI coupled enzyme counterscreen, NADH absorbance | inhibition, % at 4.8 µM | actives 1.2% (n = 360,000) | AID 588335; in the data active means inhibition above about 30%;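 further: 0% = DMSO wells and 100% = wells lacking the enzyme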
Mtb FBA confirm: confirmation of M. tuberculosis fructose-bisphosphate aldolase inhibitors | AID 651616 | inhibition, % at 1 µM | shares compounds with FBA Mtb inh | actives 78% (n = 5,600) | purified M. tuberculosis FBA, fluorescence read-out; in the data active means inhibition above about 27%;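 further: 0% = vehicle wells and 100% = reference inhibitor wells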
GDH-TPI counter-2: GDH-TPI inhibition counter-screen for FBA inhibitors. shares compounds with FBA Mtb inh. GDH-TPI coupled enzyme counterscreen, fluorescence. inhibition, % at 1 µM. actives 81% (n = 5,600); in the data active means inhibition above about 10%
* = called active by the depositor. Unless noted, no stated cut-off is given here; in the data, active means inhibition above about 30%; inconclusive means no clear call, values can overlap the other calls; inactive means below that.

For COc1cc(C(=O)N2CCCCC2c2cc(C(=O)N3CCOCC3)no2)cc(OC)c1C (stereo unspecified) the results were FBA Mtb inh -2, BoNT-A LC inh2 0, Anthrax LF inh2 -1, Bead autofluor 3535, BoNT-F LC inh -5 and GDH-TPI counter-1 -1.
`CCCn1c(SCC(=O)NCC(=O)Nc2ccc(F)c(F)c2F)nc2ccccc2c1=O` gave FBA Mtb inh 4, BoNT-A LC inh2 0, Anthrax LF inh2 5, Bead autofluor 6476, BoNT-F LC inh 1 and GDH-TPI counter-1 3.
`CCOC(=O)c1c(C)[nH]c(C(=O)CN2C(=O)NC(CC)(c3ccccc3)C2=O)c1C` (stereo unspecified) gave FBA Mtb inh 3, BoNT-A LC inh2 -1, Anthrax LF inh2 -2, Bead autofluor 2246, BoNT-F LC inh -9 and GDH-TPI counter-1 6.
COc1ccc(-n2c(-c3ccc(Cl)cc3)c[n+]3c2CCCCC3)cc1 was read as FBA Mtb inh 2, BoNT-A LC inh2 -4, Anthrax LF inh2 2, Bead autofluor 4969, BoNT-F LC inh inconclusive and GDH-TPI counter-1 -4.
For COc1ccc2oc(C(=O)OCC(=O)NCCc3ccccc3)c(C)c2c1 the results were FBA Mtb inh 32*, BoNT-A LC inh2 2, Anthrax LF inh2 8, Bead autofluor inconclusive, BoNT-F LC inh -2, GDH-TPI counter-1 8, Mtb FBA confirm 58* and GDH-TPI counter-2 43*.
Screening COc1cc2c(cc1OC)-c1nnc(-c3ccco3)n1C1(CCCC1)C2 returned FBA Mtb inh 47*, BoNT-A LC inh2 0, Anthrax LF inh2 1, Bead autofluor 2975, BoNT-F LC inh -6, GDH-TPI counter-1 -5, Mtb FBA confirm 108* and GDH-TPI counter-2 84*.
`CCC(=O)N(Cc1ccco1)Cc1cc2cc3c(cc2[nH]c1=O)OCO3` gave FBA Mtb inh 40*, BoNT-A LC inh2 -1, Anthrax LF inh2 -4, Bead autofluor 4967, BoNT-F LC inh -8, GDH-TPI counter-1 11, Mtb FBA confirm active and GDH-TPI counter-2 152*.
Screening N=c1c(C(=O)NCc2ccccc2)cc2c(=O)n3ccccc3nc2n1Cc1ccco1 returned FBA Mtb inh 50*, BoNT-A LC inh2 4, Anthrax LF inh2 6, Bead autofluor 5120, BoNT-F LC inh -37, GDH-TPI counter-1 17, Mtb FBA confirm 88* and GDH-TPI counter-2 78*.
Screening O=C1CC(=O)N(c2cccc(C(F)(F)F)c2)C(=O)N1 returned FBA Mtb inh -1, BoNT-A LC inh2 -7, Anthrax LF inh2 10, Bead autofluor 3834, BoNT-F LC inh -19 and GDH-TPI counter-1 -5.
Screening CC1(C)CC(=O)C(C=NCc2ccc3c(c2)OCO3)=C(O)C1 returned FBA Mtb inh -4, BoNT-A LC inh2 0, Anthrax LF inh2 5, Bead autofluor 4185, BoNT-F LC inh 2 and GDH-TPI counter-1 -3.
Screening CCOC(=O)c1sc(C)c2c1NC(C)(c1cccs1)NC2=O (stereo unspecified) returned FBA Mtb inh 35*, BoNT-A LC inh2 1, Anthrax LF inh2 -3, Bead autofluor 15879, BoNT-F LC inh 4, GDH-TPI counter-1 10, Mtb FBA confirm 147* and GDH-TPI counter-2 109*.
CCN1CCN(C(c2cc3cc4c(cc3[nH]c2=O)OCO4)c2nnnn2C(C)(C)CC)CC1 (stereo unspecified) was read as FBA Mtb inh 94*, BoNT-A LC inh2 5, Anthrax LF inh2 -9, Bead autofluor 20945*, BoNT-F LC inh 4, GDH-TPI counter-1 32*, Mtb FBA confirm 9 and GDH-TPI counter-2 1.
For C=CCNC(=O)C(C#N)c1nc2ccccc2nc1N1CCCCCC1 (stereo unspecified) the results were FBA Mtb inh 41*, BoNT-A LC inh2 4, Anthrax LF inh2 -2, Bead autofluor 2614, BoNT-F LC inh 1, GDH-TPI counter-1 15, Mtb FBA confirm active and GDH-TPI counter-2 active.
Screening CCCOc1ccc(-c2cc(C(=O)NCC3CCCO3)c3ccccc3n2)cc1 (stereo unspecified) returned FBA Mtb inh 28*, BoNT-A LC inh2 1, Anthrax LF inh2 0, Bead autofluor 2576, BoNT-F LC inh 0, GDH-TPI counter-1 14, Mtb FBA confirm 177* and GDH-TPI counter-2 154*.
Screening COCCCNC(=O)/C(C#N)=C/c1c(N2CCN(c3ccc(OC)cc3)CC2)nc2c(C)cccn2c1=O returned FBA Mtb inh 9, BoNT-A LC inh2 1, Anthrax LF inh2 -1, Bead autofluor 2802, BoNT-F LC inh -11 and GDH-TPI counter-1 9.
CCc1cc(=O)oc2cc(C)cc(OCC(C)=O)c12 was read as FBA Mtb inh 77*, BoNT-A LC inh2 0, Anthrax LF inh2 -1, Bead autofluor 6873, BoNT-F LC inh -5, GDH-TPI counter-1 12, Mtb FBA confirm 56* and GDH-TPI counter-2 46*.
CC1(C)CC(=O)C2=C(C1)N(c1ccccc1)C(=O)C(C(=O)OCc1ccccc1)C2 (stereo unspecified) was read as FBA Mtb inh 0, BoNT-A LC inh2 0, Anthrax LF inh2 1, Bead autofluor 3452, BoNT-F LC inh -1 and GDH-TPI counter-1 -5.
Screening O=C1Nc2ccccc2N(O)N1c1ccc(Cl)cc1 returned FBA Mtb inh 0, BoNT-A LC inh2 0, Anthrax LF inh2 -2, Bead autofluor 2426, BoNT-F LC inh -5 and GDH-TPI counter-1 4.
Screening CC(C)(C)CC(C)(C)NC1=CC(=O)OC12CCCCC2 returned FBA Mtb inh 1, BoNT-A LC inh2 0, Anthrax LF inh2 1, Bead autofluor 8007, BoNT-F LC inh -8 and GDH-TPI counter-1 2.
O=C(NC1CCCCC1)c1ccccc1NC(=S)NC(=O)C1CC1 was read as FBA Mtb inh 1, BoNT-A LC inh2 0, Anthrax LF inh2 1, Bead autofluor 2196, BoNT-F LC inh 0 and GDH-TPI counter-1 7.
For N#Cc1ccc(N2CCc3ccccc3C2)c([N+](=O)[O-])c1 the results were FBA Mtb inh 1, BoNT-A LC inh2 1, Anthrax LF inh2 4, Bead autofluor 9277, BoNT-F LC inh 4 and GDH-TPI counter-1 9.
For CCN(CC)c1ccc(/C=N/NC(=O)CNC(=O)c2ccc3c(c2)OCCO3)cc1 the results were FBA Mtb inh 47*, BoNT-A LC inh2 0, Anthrax LF inh2 -3, Bead autofluor 4690, BoNT-F LC inh -3, GDH-TPI counter-1 42*, Mtb FBA confirm 54* and GDH-TPI counter-2 47*.
c1ccc(-n2nnnc2SCc2cn3cccnc3n2)cc1 was read as FBA Mtb inh 43*, BoNT-A LC inh2 0, Anthrax LF inh2 -4, Bead autofluor 23611*, BoNT-F LC inh 0, GDH-TPI counter-1 6, Mtb FBA confirm 76* and GDH-TPI counter-2 57*.
